Assay results reported in the supplement of paper PMC6522484.
± gives the standard deviation of the averaged measurements.

Key:
DLD1 [1] = experiment: cell viability (CellTiter-Glo) relative to plate median (fraction of plate median); higher = more viable cells; conditions: 5 µM; treatment time 24 h; reporter: 7TFP
How it was run: (§1)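 Library compounds were added at a final concentration of 5 µM for 24 h to colorectal cancer cells stably transduced with a lentiviral TCF/Wnt firefly luciferase reporter. Reported values are firefly luciferase or CellTiterGlo luminescence, normalised per well to the plate median. Each value averages two independent replicates.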

HCT116 = experiment: as above; conditions: 5 µM; treatment time 24 h; reporter: TCF4/Wnt
How it was run: as §1

SW480 [2] = experiment: as above; conditions: 5 µM; treatment time 24 h; reporter: 7TFP
How it was run: as §1

DLD1 [3] = experiment: TCF/Wnt firefly luciferase reporter signal relative to plate median (fraction of plate median); higher = higher Wnt reporter signal; conditions: 5 µM; treatment time 24 h; reporter: 7TFP
How it was run: as §1

SW480 [4] = experiment: as above; conditions: 5 µM; treatment time 24 h; reporter: 7TFP
How it was run: as §1

Structure (SMILES): C/C(=C\C(=O)OCCCCCCCCC(=O)O)C[C@@H]1OC[C@H](C[C@@H]2O[C@H]2[C@@H](C)[C@H](C)O)[C@@H](O)[C@H]1O
- cell viability (DLD1 [1]): 0.973 ± 0.052
- cell viability (HCT116): 1 ± 0.025
- cell viability (SW480 [2]): 0.939 ± 0.017
- TCF/Wnt firefly luciferase reporter signal (DLD1 [3]): 0.9545 ± 0.0021
- TCF/Wnt firefly luciferase reporter signal (SW480 [4]): 1.03 ± 0.028

Structure (SMILES): O=C(O)c1cn(C2CC2)c2cc(N3CCNCC3)c(F)cc2c1=O
- cell viability (DLD1 [1]): 0.964 ± 0.037
- cell viability (HCT116): 0.988 ± 0.015
- cell viability (SW480 [2]): 1.03 ± 0.021
- TCF/Wnt firefly luciferase reporter signal (DLD1 [3]): 1.05 ± 0.078
- TCF/Wnt firefly luciferase reporter signal (SW480 [4]): 1.07 ± 0.014

Structure (SMILES): CC(=O)O[C@H]1CC[C@]2(C)C(C[C@@H](OC(C)=O)[C@]3(C)C4=CC(=O)O[C@H](c5ccoc5)[C@@]4(C)CCC23)C1(C)C (stereo partly drawn) [3-DEOXO-3beta-ACETOXYDEOXYDIHYDROGEDUNIN]
- cell viability (DLD1 [1]): 1 ± 0.057
- cell viability (HCT116): 1.14 ± 0.19
- cell viability (SW480 [2]): 0.982 ± 0.04
- TCF/Wnt firefly luciferase reporter signal (DLD1 [3]): 1.05 ± 0.021
- TCF/Wnt firefly luciferase reporter signal (SW480 [4]): 0.864 ± 0.09

Structure (SMILES): O=c1c(O)c(-c2ccc(O)c(O)c2)oc2cc(O)ccc12
- cell viability (DLD1 [1]): 0.989 ± 0.073
- cell viability (HCT116): 0.948 ± 0.028
- cell viability (SW480 [2]): 0.969 ± 0.019
- TCF/Wnt firefly luciferase reporter signal (DLD1 [3]): 1.01 ± 0.097
- TCF/Wnt firefly luciferase reporter signal (SW480 [4]): 0.923 ± 0.11

Structure (SMILES): COC(=O)/C=C/C(C)=C\C=C\C(C)=C\C=C\C=C(C)\C=C\C=C(C)\C=C\C(=O)O
- cell viability (DLD1 [1]): 1.05 ± 0.057
- cell viability (HCT116): 1.05 ± 0.028
- cell viability (SW480 [2]): 0.968 ± 0.046
- TCF/Wnt firefly luciferase reporter signal (DLD1 [3]): 0.981 ± 0.042
- TCF/Wnt firefly luciferase reporter signal (SW480 [4]): 0.997 ± 0.047

Structure (SMILES): CN1CCC(=C2c3ccccc3CC(=O)c3sccc32)CC1
- cell viability (DLD1 [1]): 0.988 ± 0.046
- cell viability (HCT116): 1.04 ± 0.083
- cell viability (SW480 [2]): 0.988 ± 0.017
- TCF/Wnt firefly luciferase reporter signal (DLD1 [3]): 0.956 ± 0.021
- TCF/Wnt firefly luciferase reporter signal (SW480 [4]): 0.934 ± 0.042

Structure (SMILES): CC(C)Cc1ccc(C(C)C(=O)O)cc1 (stereo not given)
- cell viability (DLD1 [1]): 0.962 ± 0.082
- cell viability (HCT116): 1.04 ± 0.028
- cell viability (SW480 [2]): 1.04 ± 0.068
- TCF/Wnt firefly luciferase reporter signal (DLD1 [3]): 1.03 ± 0.021
- TCF/Wnt firefly luciferase reporter signal (SW480 [4]): 1.06 ± 0.028

Structure (SMILES): CC(CN(C)C)CN1c2ccccc2Sc2ccccc21 (stereo not given)
- cell viability (DLD1 [1]): 1 ± 0.12
- cell viability (HCT116): 1.02 ± 0.065
- cell viability (SW480 [2]): 1.06 ± 0.057
- TCF/Wnt firefly luciferase reporter signal (DLD1 [3]): 0.997 ± 0.15
- TCF/Wnt firefly luciferase reporter signal (SW480 [4]): 1.08 ± 0.071

Structure (SMILES): CN1CCc2cccc3c2[C@H]1Cc1ccc(O)c(O)c1-3
- cell viability (DLD1 [1]): 0.957 ± 0.06
- cell viability (HCT116): 1.04 ± 0.088
- cell viability (SW480 [2]): 0.992 ± 0.025
- TCF/Wnt firefly luciferase reporter signal (DLD1 [3]): 1.1 ± 0.057
- TCF/Wnt firefly luciferase reporter signal (SW480 [4]): 0.978 ± 0.088

Structure (SMILES): CO[C@@]1(NC(=O)Cc2cccs2)C(=O)N2C(C(=O)O)=C(COC(N)=O)CS[C@@H]21
- cell viability (DLD1 [1]): 1.06 ± 0.078
- cell viability (HCT116): 1.08 ± 0.2
- cell viability (SW480 [2]): 0.968 ± 0.023
- TCF/Wnt firefly luciferase reporter signal (DLD1 [3]): 1.07 ± 0.11
- TCF/Wnt firefly luciferase reporter signal (SW480 [4]): 0.887 ± 0.021

Structure (SMILES): CC1=C(C(=O)O)N2C(=O)[C@@H](NC(=O)[C@H](N)c3ccccc3)[C@H]2SC1
- cell viability (DLD1 [1]): 1 ± 0.065
- cell viability (HCT116): 1.02 ± 0.082
- cell viability (SW480 [2]): 0.983 ± 0.025
- TCF/Wnt firefly luciferase reporter signal (DLD1 [3]): 0.991 ± 0.056
- TCF/Wnt firefly luciferase reporter signal (SW480 [4]): 1.015 ± 0.0071

Structure (SMILES): COc1ccc(-c2cc(=O)c3cc(OC)ccc3o2)cc1
- cell viability (DLD1 [1]): 0.967 ± 0.031
- cell viability (HCT116): 0.964 ± 0.065
- cell viability (SW480 [2]): 0.998 ± 0.059
- TCF/Wnt firefly luciferase reporter signal (DLD1 [3]): 1.17 ± 0.057
- TCF/Wnt firefly luciferase reporter signal (SW480 [4]): 1.33 ± 0.014

Structure (SMILES): Cc1cc(O)c2c(c1)C(=O)c1cccc(O)c1C2=O
- cell viability (DLD1 [1]): 0.921 ± 0.04
- cell viability (HCT116): 1.07 ± 0.21
- cell viability (SW480 [2]): 0.936 ± 0.013
- TCF/Wnt firefly luciferase reporter signal (DLD1 [3]): 0.893 ± 0.15
- TCF/Wnt firefly luciferase reporter signal (SW480 [4]): 0.934 ± 0.042

Structure (SMILES): CCCCS(=N)(=O)CCC(N)C(=O)O (stereo not given)
- cell viability (DLD1 [1]): 1.04 ± 0.021
- cell viability (HCT116): 0.948 ± 0.22
- cell viability (SW480 [2]): 1.08 ± 0.014
- TCF/Wnt firefly luciferase reporter signal (DLD1 [3]): 1.05 ± 0.028
- TCF/Wnt firefly luciferase reporter signal (SW480 [4]): 1.03 ± 0.11

Structure (SMILES): C=C1CCC(C2CC(=O)OC2=O)C(=O)CCC2C1CC2(C)C (stereo not given)
- cell viability (DLD1 [1]): 1.01 ± 0.049
- cell viability (HCT116): 1.04 ± 0.09
- cell viability (SW480 [2]): 0.958 ± 0.0085
- TCF/Wnt firefly luciferase reporter signal (DLD1 [3]): 1.01 ± 0.19
- TCF/Wnt firefly luciferase reporter signal (SW480 [4]): 0.901 ± 0.018
